Sampled rows, rich in hits. Any-hit rate of the full collection: about 4.1%.
ssDAF12 agonist = activators of S. stercoralis DAF-12 nuclear receptor; HEK293 ssDAF-12/GRIP1 lit1-tk-luc reporter, luminescence; % of 3 µM dafachronic acid response; activation, % at 6.8 µM; 370,000 compounds, 1% hits;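 active means activation above the mean over all tested compounds plus 3 SD, cut at about 0.9% in these data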;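 further: 0% = DMSO-only wells and 100% = 3 µM delta7-dafachronic acid wells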
hcDAF12 agonist = H. contortus DAF-12 activation, primary screen | activation, % at 6.8 µM | HEK293 hcDAF-12 lit1-tk-luc reporter, luminescence; 0% DMSO, 100% Δ7-dafachronic acid | AID 652067 | 370,000 compounds, 1.4% hits;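 active means activation above the mean of all tested compounds plus 3 SD, cut at about 5.5% in these data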;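 further: 100% = response to 3 µM Δ7-dafachronic acid high control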
DAX1 inh-1 = DAX1 (NR0B1) inhibition, primary screen; 370,000 compounds, 1.1% hits; HEK293T StAR-luciferase reporter, SF-1/DAX-1 repression relief; inhibition, % at 6.8 µM;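 active means inhibition above the mean over all tested compounds plus 3 SD, cut at about 3.6% in these data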;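 further: 0% = DAX-1 cells with DMSO and 100% = cells lacking DAX-1 with DMSO; higher inhibition means more luminescence from relief of DAX-1 repression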
hgDAF-12 ag = hgDAF-12 agonism, primary luciferase screen | HEK293 GAL4-hgDAF12 UAS-luciferase reporter, agonist luminescence; normalized to butyrate control | activation, % at 6.8 µM | 370,000 compounds, 1.8% hits;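 active means activation above a cutoff set at the mean of all screened compounds plus 3 SD, cut at about 10% in these data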;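 further: 0% = DMSO wells and 100% = sodium butyrate wells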
DAX1 inh-2 = inhibitors of human orphan nuclear receptor DAX1 (NR0B1) | P51843 | HEK293 Gal4-DAX1 luciferase reporter, luminescence | inhibition, % at 6.75 µM | 340,000 compounds, 0.99% hits | AID 504766;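 active means inhibition above the mean over all tested compounds plus 3 SD, cut at about 4.2% in these data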;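 further: 0% = DAX1-transfected cells with DMSO and 100% = empty-vector control cells with DMSO; inhibition shows as a rise in luminescence from relieved DAX1 repression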
Target sequence (P51843 207-470 limits assumed): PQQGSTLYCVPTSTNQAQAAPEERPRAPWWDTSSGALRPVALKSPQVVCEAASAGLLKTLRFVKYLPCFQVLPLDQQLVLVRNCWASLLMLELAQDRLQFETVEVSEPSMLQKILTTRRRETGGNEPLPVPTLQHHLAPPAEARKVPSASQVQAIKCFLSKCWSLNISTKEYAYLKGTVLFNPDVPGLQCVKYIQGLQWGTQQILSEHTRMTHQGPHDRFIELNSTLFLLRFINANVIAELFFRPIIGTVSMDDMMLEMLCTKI
LXR ag = activates human LXR-beta, counter-screen for hcDAF-12 agonists. 3,400 tested, under 10 active. activation, % at 6.8 µM. HEK293 Gal4-LXR tk-luc reporter, luminescence, 24 h; normalized: DMSO 0%, positive control 100%. shares compounds with hcDAF12 agonist;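 active means mean percent activation of the reporter above a cutoff set as the average over tested compounds plus their standard deviation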
hcDAF12 ag = hcDAF-12 agonism, confirmation assay | AID 743032 | activation, % at 6.8 µM | 3,400 compounds, 61% hits | shares compounds with hcDAF12 agonist | HEK293 hcDAF-12 lit1-tk-luc reporter, luminescence; % of Δ7-dafachronic acid response;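 active means mean activation across triplicate tests above the threshold derived from the earlier primary screen, cut at about 5.5% in these data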;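 further: 0% = DMSO only wells and 100% = 3 µM Δ7-dafachronic acid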
hgDAF12 ag = hgDAF-12 agonism, confirmation assay. activation, % at 6.8 µM. HEK293 GAL4-hgDAF12 luciferase reporter, agonist mode; percent of butyrate response. AID 743050. 3,300 compounds, 80% hits. shares compounds with hgDAF-12 ag;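 active means mean activation over triplicate wells above the hit cutoff derived from the earlier primary screen, cut at about 11% in these data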;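 further: 0% = DMSO low control and 100% = 2 mM sodium butyrate high control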
LXRb DAF12 ctr = LXR-beta agonism as DAF-12 counter-screen. shares compounds with hgDAF-12 ag. activation, % at 6.8 µM. HEK293 Gal4-LXR luciferase reporter, 24 h. AID 743051. 3,300 tested, under 10 active;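 active means mean activation of the triplicate above a set limit carried over from the primary screen, none filed active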
An asterisk follows results filed as active; / = no result given.

SMILES	ssDAF12 agonist	hcDAF12 agonist	DAX1 inh-1	hgDAF-12 ag	DAX1 inh-2	LXR ag	hcDAF12 ag	others
O=C1c2ccccc2-c2nnc(-c3ccc(F)cc3)cc21	1.4*	6.0*	2	15*	7.1*	/	/	hgDAF12 ag=11*;LXRb DAF12 ctr=1
CCCn1cc(CN2CCCC(C(=O)c3ccc4c(c3)OCO4)C2)c(C)n1 (centres undefined)	0	-2	0	2	1	/	/
Nc1nc2ccc(O)cc2s1	-1	-1	0	-3	-2	/	/
Cc1ccc(NC(=O)c2ccccc2O)cc1	2.1*	10*	3	20*	0	2	8.3*	hgDAF12 ag=17*;LXRb DAF12 ctr=1
Cc1ccc(-c2nc3ccsc3c(=O)[nH]2)cc1	1.4*	12*	3.7*	22*	2	1	14*	hgDAF12 ag=15*;LXRb DAF12 ctr=1
O=C(O)c1ccccc1C(=O)Nc1ccccc1NC(=O)c1ccccc1C(=O)O	0	7.0*	3	15*	/	0	0	hgDAF12 ag=13*;LXRb DAF12 ctr=1
Cn1c(C(=O)Nc2ccc(Cl)cc2)cc2cc(Cl)ccc21	0	8.3*	0	4	0	0	7.9*
COc1ccccc1NC(=O)OCCCN1CCC2(CCC(C)CC2)C1=O (centres undefined)	-2	0	-1	0	/	/	/
Cn1c(=NC(=O)CN2C(=O)C3CC=CCC3C2=O)sc2ccccc21 (centres undefined)	0	2	0	0	-1	/	/
O=C(Nc1ccccc1)C1CC(=O)N(Cc2ccccc2)C1 (centres undefined)	0	0	0	-1	1	/	/
CCCC(=O)Nc1ccc2oc(-c3ccc(OC)c(Br)c3)nc2c1	-1	0	-1	-1	-1	/	/
COc1ccc(Nc2nccc(-c3cccc(N)c3)n2)cc1	1	13*	2	34*	2	2	8.7*	hgDAF12 ag=21*;LXRb DAF12 ctr=1
Cc1cc(C)cc(OCC(C)CN2CCC(C(O)(c3ccccc3)c3ccccc3)CC2)c1 (centres undefined)	0	-2	0	-1	/	/	/
O=S(=O)([N-]c1nc2ccccc2nc1-[n+]1ccc(-c2ccncc2)cc1)c1ccccc1	0	6.9*	2	10	2	0	3
CCCN(CCC)CC(O)CN1C(=O)NC(C)(C)C1=O (centres undefined)	-1	0	0	5	0	/	/
CCOC(=O)c1ccc(N2Cc3ccccc3C2=NC(=O)c2cccs2)cc1	-1	-1	2	1	0	/	/
CCOc1ccc(-c2cc(C(=O)NN)[nH]n2)cc1	0	6.8*	4	16*	1	0	1	hgDAF12 ag=4;LXRb DAF12 ctr=0
COc1ccc(-c2cc(=O)c3ccccc3o2)cc1	0	9.0*	4	20*	8.4*	1	8.2*	hgDAF12 ag=15*;LXRb DAF12 ctr=1
CN(C)C=Nc1ccc2nc3c(cc2c1)[nH]c1ccccc13	1.9*	18*	2	17*	1	1	13*	hgDAF12 ag=19*;LXRb DAF12 ctr=1
CC(C)CNC(=S)NC1CC2CCC(C1)N2Cc1ccccc1 (centres undefined)	-1	6.8*	1	2	-1	0	2
O=C(Nc1nccs1)c1cccc(N2C(=O)C3C4C=CC(C4)C3C2=O)c1 (centres undefined)	-1	-1	0	0	-1	/	/
CC1(C)C=Cc2ccc(O)c(C(=O)/C=C/c3ccccc3)c2O1	-2	-3	/	-4	/	/	/
Cc1nc(NC(=S)NC(=O)c2ccccc2)sc1C	0	8.0*	1	14*	5.3*	1	15*	hgDAF12 ag=14*;LXRb DAF12 ctr=1
O=C(C1CCN(c2nc(-c3ccc(Br)cc3)cs2)CC1)N1CCNCC1	-1	-1	/	5	/	/	/
O=C(COC(=O)CC1CCCC1)Nc1ccc(Br)cc1F	-1	-1	0	-1	0	/	/
SMILES	ssDAF12 agonist	hcDAF12 agonist	DAX1 inh-1	hgDAF-12 ag	DAX1 inh-2	LXR ag	hcDAF12 ag	others
O=C(N/N=C/c1c(Cl)[nH]c2ccccc12)c1ccc2c(c1)OCCO2	1.3*	9.1*	0	8	/	0	9.1*
Clc1ccccc1Nc1nc(-c2cccnc2)cs1	1.1*	11*	3.7*	34*	9.5*	2	7.3*	hgDAF12 ag=24*;LXRb DAF12 ctr=1
CCOC(=O)c1c(C)oc2c1c(C(c1cccnc1)N1CCOCC1)c(O)c1ccccc12 (centres undefined)	2.6*	10*	3	13*	4.9*	1	5.7*	hgDAF12 ag=8;LXRb DAF12 ctr=0
CCN(CC)c1ccc(C2C3CCCCC3(O)CCN2CC(=O)N2CCCCC2)cc1 (centres undefined)	-1	-2	0	2	-1	/	/
Cc1cccn2cc(-c3ccc(F)cc3)cc12	-1	2	1	4	0	/	/
C/C=C/c1cccc(-c2nc(C(=O)NC3Cc4ccccc4C3)cc3c2[C@@H](CCO)N(C(C)=O)C3)c1	-2	-2	0	1	/	/	/
O=C(OC(c1ccccc1)c1nccc2ccccc12)c1ccccc1 (centres undefined)	-3	-6	-5	-17	1	/	/
COCc1nnc(NC(=O)c2ccc(OC)cc2OC)s1	0	6.8*	2	15*	0	1	4	hgDAF12 ag=12*;LXRb DAF12 ctr=1
O=C(Nc1ccc2c(c1)OCCO2)NC12CC3CC(CC(C3)C1)C2	-1	4	2	14*	1	/	/	hgDAF12 ag=17*;LXRb DAF12 ctr=1
O=C(NCCc1cccc(Cl)c1)c1cc([N+](=O)[O-])ccc1Cl	-2	6.7*	-2	-2	-3	0	0
Cc1ccc(-c2cn(-c3ccccc3)c(SCC(=O)NC3CCS(=O)(=O)C3)n2)cc1C (centres undefined)	0	8.4*	2	17*	1	1	4	hgDAF12 ag=7;LXRb DAF12 ctr=1
Cc1onc(C(=O)N2CCN(C(c3ccc(Cl)cc3)c3ccc(Cl)cc3)CC2)c1[N+](=O)[O-]	-1	-1	/	-9	/	/	/
Cc1ccc2ccccc2c1C(O)c1ncc(-c2ccccc2)[nH]1 (centres undefined)	-1	3	-1	0	/	/	/
CC(C)C(=O)N1CCCCCCN1C(=O)C(C)C	0	7.8*	-1	-1	4.4*	0	-1
CCCNC(=O)c1cc(S(=O)(=O)N2CCCCC2)ccc1N1CCOCC1	-1	0	0	4	0	/	/
Cc1cc2cc(OCc3ccccc3)ccc2n1C	0	6.7*	1	6	4	1	4
